# From PubChem BioAssay (NCATS)
# Results filed as inconclusive are left out. Where a call stands in place of a potency, no number is given. Calls of active or inactive are those of the source. Calls follow the shape of the full dose curve.
# Molecular target: Atrial natriuretic peptide receptor 2 (Homo sapiens) (UniProt P20594)
# Experiment: Natriuretic polypeptide receptor (hNpr2) antagonism - Pilot subtype selectivity assay (AID 1347050)
# Conditions: NPR2-expressing cells, cGMP antagonist-mode read-out; series mostly up to 38.3 µM
# Experimental: F. Fan, B. F. Binkowski, B. L. Butler, P. F. Stecha, M. K. Lewis, K. V. Wood, Novel genetically encoded biosensors using firefly luciferase. ACS Chem Biol 3, 346-351 (2008).
# PROTOCOL TABLE (as described by Inglese J, Shamu CE and Guy RK. 2007)
# SEQUENCE No. (e.g., 1, 2, 3, etc.); […] (e.g., Cells, Incubation, Reagent, etc.); VALUE and DESCRIPTION.
# 1. Cells. Seed 1500 HEK293 cGMP-sensor cells expressing hNpr2 per well in 4uL into Greiner 1536-well white/solid bottom high base, TC plates.
# 2. Incubation. Incubate plated cells at 37C in 5% CO2, 95% RH overnight.
# 3. Reagent. Add 1uL per well GloSensor reagent from Promega (2% final concentration) or CO2 independent media vehicle control to respective columns of Greiner 1536-well plates.
# 4. Incubation. Incubate plated cells at ambient temperature for 2 h., protect from light.
# 5. Compounds. Library compounds and DMSO vehicle control added at 23nL per well, transferred by Pin Tool.
# 6. Incubation. Incubate plated cells for 30 min. at ambient temperature, protect from light.
# 7. Detector. GloSensor baseline pre-read luminescence measured using CCD-based camera (Viewlux).
# 8. Compound. Add 1uL of hNppC peptide to 1 nM final concentration to stimulate hNpr2 or CO2 independent media as vehicle control.
# 9. Incubation. Incubate treated cells at ambient temperature for 20 min., protect from light.
# 10. Detector. GloSensor post-hNppC luminescence measured using CCD-based camera (Viewlux).
# NOTES (numbers refer to Sequence numbers above)
# 1. HEK293 cells expressing hNpr2 and GIP/pGS-40F were grown to 85-95% confluence (48-72 h) in T175 culture flasks (CO2 independent media supplemented with 10% FBS, 1% Pen/Strep antibiotics, and 1 ug/mL puromycin). Trypsinize and harvest cells from T175 culture flasks and filter through 40 um cell strainer. Cells counted with Invitrogen Countess (30,000,000 - 50,000,000 cells/flask). Cells diluted to a final concentration of 375 cells/uL in CO2 independent media and a Millipore multidrop used to dispense 1500 cells per well (4uL/well) into 9 x1536-well Greiner White/Solid bottom, high base tissue-culture treated (TC) plates and one Aurora 1536-well Black/Clear bottom, low base, TC plate (for visual inspection of cell health throughout the duration of the assay).
# 2. Cells incubated for 24 h. at 37C in 95% RH incubator with metal lid having gas-exchange holes.
# 3. Prepare GloSensor Reagent (Promega): Reconstitute GloSensor luciferase substrate by adding 8.2mL Hepes buffer to 250mg substrate, mix well, protect from light and stored at -80C. Prepare a fresh 12% GloSensor solution in CO2 independent supplemented plating media (see above). Mix well and store at ambient temperature, protected from light. 1uL 12% GloSensor Luciferase Reagent added (2% final concentration) to respective columns of 9 x 1536-well Greiner plate with BioRaptr, 1uL CO2 independent plating media added to respective columns as vehicle control with BioRaptr.
# 4. Cells incubated for 2 h. at ambient temperature, protected from light with metal lid having gas-exchange holes.
# 5. 23nL of LOPAC1280 library compounds (7 plates) or DMSO vehicle control transferred to 9 Greiner white/solid bottom high base, TC plates in 7 interplate 1:5 titrations (see Yasgar, A. et al. 2008) with Pintool. Two of the 9 plates are DMSO-only in compound field at beginning and end of compound library-treated plates.
# 6. Cells incubated for 30-50 min. at ambient temperature protected from light with metal lid having gas-exchange holes.
# 7. Read cellular baseline GloSensor luminescence in presence of test library compounds on the ViewLux [Exposure = 10 s.; Gain = High; Speed = Slow; and Binning = 2X.]
# 8. hNppC peptide agonist solution prepared at 1 mM (in H2O) stock concentration. From this a working dilution was prepared at 6 nM in CO2 Independent media. […]
# Potency is read from the fitted curve at half-maximal effect.
# Sequence of Atrial natriuretic peptide receptor 2 (Homo sapiens) (P20594 whole entry, looked up): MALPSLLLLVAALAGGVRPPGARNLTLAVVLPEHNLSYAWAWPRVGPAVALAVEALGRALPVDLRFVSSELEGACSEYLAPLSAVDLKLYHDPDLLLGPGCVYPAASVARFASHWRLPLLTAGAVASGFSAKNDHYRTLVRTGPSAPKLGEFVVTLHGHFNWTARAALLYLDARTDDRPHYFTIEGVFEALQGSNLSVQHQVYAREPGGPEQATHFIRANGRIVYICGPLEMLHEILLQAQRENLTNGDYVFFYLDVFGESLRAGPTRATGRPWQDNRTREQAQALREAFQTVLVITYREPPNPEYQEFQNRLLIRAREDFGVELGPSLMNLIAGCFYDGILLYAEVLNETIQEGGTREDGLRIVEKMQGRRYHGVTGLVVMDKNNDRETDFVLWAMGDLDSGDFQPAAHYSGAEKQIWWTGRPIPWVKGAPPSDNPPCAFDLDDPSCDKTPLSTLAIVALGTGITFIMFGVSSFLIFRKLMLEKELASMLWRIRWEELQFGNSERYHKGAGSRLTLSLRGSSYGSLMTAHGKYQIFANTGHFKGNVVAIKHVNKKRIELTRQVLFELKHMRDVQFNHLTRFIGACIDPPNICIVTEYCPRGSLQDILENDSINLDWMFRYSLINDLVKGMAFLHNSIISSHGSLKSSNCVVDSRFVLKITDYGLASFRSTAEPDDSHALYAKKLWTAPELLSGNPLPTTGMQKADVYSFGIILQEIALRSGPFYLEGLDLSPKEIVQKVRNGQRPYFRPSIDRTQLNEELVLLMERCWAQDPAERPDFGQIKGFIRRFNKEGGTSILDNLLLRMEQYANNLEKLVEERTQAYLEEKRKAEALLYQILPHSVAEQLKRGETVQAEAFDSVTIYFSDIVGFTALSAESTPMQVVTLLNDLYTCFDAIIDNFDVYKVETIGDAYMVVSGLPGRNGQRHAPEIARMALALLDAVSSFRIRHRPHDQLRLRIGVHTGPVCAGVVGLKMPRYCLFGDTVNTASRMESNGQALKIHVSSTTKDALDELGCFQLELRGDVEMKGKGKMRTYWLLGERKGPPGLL
row,Compound,Potency
1,CN(C)CCCN1c2ccccc2CCc2ccc(Cl)cc21,7.36 µM (active)
2,CC(C(=O)O)c1cccc(C(=O)c2ccccc2)c1 (stereo not given),inactive
3,O=C(c1ccc(F)cc1)C1CCN(CCn2c(=O)[nH]c3ccccc3c2=O)CC1,inactive
4,Cn1c(=O)c2c(ncn2C)n(C)c1=O,inactive
5,Cc1ccccc1N1C(=O)c2cc(S(N)(=O)=O)c(Cl)cc2NC1C (stereo not given),inactive
6,CCC1(C)CC(=O)NC1=O (stereo not given),inactive
7,CCc1cccc2c3c([nH]c12)C(CC)(CC(=O)O)OCC3 (stereo not given),inactive
8,C[C@](N)(Cc1ccc(O)c(O)c1)C(=O)O,inactive
9,CC12CC3CC(C)(C1)CC(N)(C3)C2,inactive
10,OCCN1CCN(CCCN2c3ccccc3Sc3ccc(C(F)(F)F)cc32)CC1,inactive
11,CCCCc1oc2ccccc2c1C(=O)c1cc(I)c(OCCN(CC)CC)c(I)c1,inactive
12,NC(=O)OCC(COC(N)=O)c1ccccc1,inactive
13,COc1ccccc1N1CCN(CC(O)COc2cccc3ccccc23)CC1 (stereo not given),inactive
14,CC(C)Cc1ccc(C(C)C(=O)O)cc1 (stereo not given),inactive
15,NC12CC3CC(CC(C3)C1)C2,inactive
16,CC(CCc1ccc(O)cc1)NCCc1ccc(O)c(O)c1 (stereo not given),inactive
17,NCCS(=O)(=O)O,inactive
18,C[C@H]1c2cccc(O)c2C(O)=C2C(=O)[C@]3(O)C(O)=C(C(N)=O)C(=O)[C@@H](N(C)C)[C@@H]3[C@@H](O)[C@@H]21,inactive
19,Cc1cnc(C(=O)NCCc2ccc(S(=O)(=O)NC(=O)NC3CCCCC3)cc2)cn1,inactive
20,Clc1ccc(C(c2ccccc2Cl)C(Cl)Cl)cc1 (stereo not given),inactive

row,Compound,Potency
1,CC(C)NCC(O)COc1ccc(CCOCC2CC2)cc1 (stereo not given),inactive
2,CN1CCN2c3ccccc3Cc3ccccc3C2C1 (stereo not given),inactive
3,COc1ccccc1OCCNCC(O)COc1cccc2[nH]c3ccccc3c12 (stereo not given),inactive
4,CCN1CCCC1CNC(=O)c1cc(S(=O)(=O)CC)c(N)cc1OC (stereo not given),inactive
5,Clc1ccc2c(c1)C(N1CCNCC1)=Nc1ccccc1O2,8.26 µM (active)
6,CCOC(=O)Nc1ccc(NCc2ccc(F)cc2)nc1N,inactive
7,Cc1ccc(C(=O)Nc2ccc(S(=O)(=O)O)c3cc(S(=O)(=O)O)cc(S(=O)(=O)O)c23)cc1NC(=O)c1cccc(NC(=O)Nc2cccc(C(=O)Nc3cc(C(=O)Nc4ccc(S(=O)(=O)O)c5cc(S(=O)(=O)O)cc(S(=O)(=O)O)c45)ccc3C)c2)c1,inactive
8,COc1cc2nc(N(C)CCCNC(=O)C3CCCO3)nc(N)c2cc1OC (stereo not given),inactive
9,CCOC(=O)c1ncn2c1CN(C)C(=O)c1cc(F)ccc1-2,inactive
10,CC(COc1ccccc1)N(CCCl)Cc1ccccc1 (stereo not given),inactive
11,Cc1cn([C@H]2C[C@H](N=[N+]=[N-])[C@@H](CO)O2)c(=O)[nH]c1=O,inactive
12,O=c1c(-c2ccc(O)cc2)coc2cc(O)cc(O)c12,inactive
13,CN1C2CCC1CC(OC(=O)C(CO)c1ccccc1)C2 (stereo not given),inactive
14,Cc1cc(C(C)(C)C)cc(C)c1CC1=NCCN1,inactive
15,CC(C)C(=O)Nc1ccc([N+](=O)[O-])c(C(F)(F)F)c1,inactive
16,COc1cc2nc(N3CCN(C(=O)c4ccco4)CC3)nc(N)c2cc1OC,inactive
17,CN1CCN(CCCN2c3ccccc3Sc3ccc(Cl)cc32)CC1,18.5 µM (active)
18,NC(=O)NO,inactive
19,Nc1nc2c(ncn2COC(CO)CO)c(=O)[nH]1,inactive
20,O=C(CCCN1CCC(O)(c2ccc(Cl)cc2)CC1)c1ccc(F)cc1,inactive
